Inconclusive results are not listed. Where a call stands in place of a potency, no number is given. Active and inactive are the calls of the source. The call rests on the fitted dose curve; in most records, active means well fitted inhibition curve with a large enough effect; inconclusive means small, poorly fitted or top-dose-only effect; inactive means flat fitted curve, though single readings scatter.
Potency means the concentration at half of the fitted maximal effect.

Sequence of Calcium and integrin-binding protein 1 (Homo sapiens) (Q99828 whole entry, looked up): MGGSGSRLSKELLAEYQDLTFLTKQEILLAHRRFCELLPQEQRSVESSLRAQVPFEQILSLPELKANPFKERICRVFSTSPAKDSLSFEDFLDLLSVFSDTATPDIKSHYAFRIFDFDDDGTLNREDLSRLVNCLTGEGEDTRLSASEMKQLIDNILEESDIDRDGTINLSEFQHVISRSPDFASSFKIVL

The assay concerns the target Calcium and integrin-binding protein 1 (Homo sapiens) (UniProt Q99828). The experiment in a line: Primary qHTS for Identification of Calcium Integrin Binding Protein 1 (CIB1) Competitor (AID 1508620). To be noted: CIB1-GST / FITC-alphaIIb peptide fluorescence polarization; series mostly up to 114 µM. In outline: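 Fluorescence polarization competition: GST-tagged CIB1 (1 uM final) preincubated with compound 15 min at room temperature, then FITC-labelled alphaIIb peptide (100 nM final) added. After 15 min at room temperature, polarization read at Ex 480/Em 540.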
In general terms: qHTS replaces the single test concentration by a dilution series.
Take `C[C@@H]1C[C@H](C)CN(CCC(=O)Nc2ccc(Br)cc2)C1`: the Potency result was “inactive”. For `Cc1c(OCc2cccc(-c3ccc(C(=O)O)cc3)c2)cc2c(c1C)C(=O)C(C1CCCC1)C2` (stereo not given), the Potency result is “inactive”.

With `Cn1ncc(Cl)c1-c1cc(C(=O)NC(CN)Cc2ccc(F)c(F)c2)oc1Cl` (stereo not given), the Potency result is “inactive”.

Take `CC1=C(C(=O)OC2CCCCC2)C(c2ccc([N+](=O)[O-])cc2)C2=C(CC(C)(C)CC2=O)N1` (stereo not given): the Potency was 17.8 µM (active). With `CC(=O)NCc1cccc(OC[C@@H](O)CNCCc2ccc(NS(=O)(=O)c3ccccc3)cc2)c1`, the Potency result was “inactive”. With `O=C(Nc1ccc(-n2nc(C(F)(F)F)cc2C(F)(F)F)cc1)c1ccncc1F` the entry was “inactive”; with `CN(CC1COCCO1)S(=O)(=O)Nc1ccc2ccc3ncc(-c4cnn(C)c4)cc3c(=O)c2c1` (stereo not given), “inactive”. For `O=C(Nc1cccc([N+](=O)[O-])c1)c1cccc(S(=O)(=O)N2CCCCCC2)c1`, the Potency result is “inactive”. On to `CC(F)(F)CN1CCOc2c(nn(-c3ccccc3Cl)c2-c2ccc(Cl)cc2)C1=O`, for which the Potency entry is “inactive”. For the molecule `Cc1nc2cc(C(=O)NCc3ccccn3)nn2c(C)c1Cc1cccc(Cl)c1`, the Potency result is “inactive”.

Turning to `C=C1C(=O)O[C@@H]2C[C@H](C)[C@@H]3CC(=O)[C@H](O)[C@@]3(C)C[C@H]12`, the Potency entry is “inactive”.

`CC1CCCC[C@H]2C(=O)C=C[C@H](O)[C@@H]2CC(=O)O1` (stereo not given in full): the Potency was 28.2 µM (active). For `CCN(CC)CCCCCCNc1cc(OC)cc2c(C)ccnc12`, the Potency result was “inactive”. With `NC(=O)c1cnc(N[C@@H]2CCCC[C@H]2N)nc1Nc1cccc(-n2nccn2)c1` the entry was “inactive”; with `C=C1C(=O)OC2/C=C(\CO)CC/C=C(\C=O)C(O)C(OC(=O)C(C)CC)C12` (stereo not given), “inactive”.

Consider `Nc1nc(Cl)nc2c1ncn2C1OC(CO)C(O)C1F` (stereo not given), for which the Potency entry is “inactive”. In the case of `O=C(c1ccccn1)N(Cc1cccs1)C1(C(=O)NC2CCCCC2)CCCCC1`, the Potency result is “inactive”.

For `Cc1c(Cl)cccc1S(=O)(=O)Nc1nc(NCCc2ccccc2)nc2c1CN(Cc1ccccc1)CC2`, the Potency entry is “inactive”. With `O=C(NCCCNC(=O)c1ccc[nH]c1=O)c1cc(-c2ccccc2)on1` the entry was “inactive”; with `Cc1cc(NC(=O)NCCN2CCC(O)(Cc3ccccc3)CC2)c2ccccc2n1`, “inactive”; with `COc1cc(O)c2c(c1)C1OC1C[C@H](O)[C@H](O)C(=O)/C=C\C[C@H](C)OC2=O` (stereo not given in full), “inactive”. In the case of `C[C@@H]1O[C@@H](O[C@H]2[C@@H]3C=CO[C@@H](O[C@@H]4O[C@H](CO)[C@@H](O)[C@H](O)[C@H]4O)[C@@H]3[C@@]3(CO)O[C@@H]23)[C@H](O)[C@H](OC(=O)/C=C/c2ccccc2)[C@H]1O`, the Potency result is “inactive”. With `CCC(C(C)O)n1ncn(-c2ccc(N3CCN(c4ccc(OCC5COC(Cn6cncn6)(c6ccc(F)cc6F)C5)cc4)CC3)cc2)c1=O` (stereo not given) the entry was “inactive”; with `CNc1cc2[nH]c(=O)n(-c3ccc(NC(=O)NS(=O)(=O)c4ccc(Cl)s4)cc3)c(=O)c2cc1F`, “inactive”; with `O=C1COC2(CCN(S(=O)(=O)c3ccc(-c4ccc5cccnc5c4)cc3)CC2)CN1C1CC1`, “inactive”. On to `CCCn1cc2c(nc(NC(=O)Nc3ccc(OC)cc3)n3nc(-c4ccco4)nc23)n1`, for which the Potency entry is “inactive”. With `CCC(C)/C=C(C)/C=C/C1=CC2=C(Cl)C(=O)C(C)(OC(C)=O)C(=O)C2(O)C(OC)O1` (stereo not given), the Potency entry is “inactive”.

With `COc1cc(NC(=O)c2cccc(-n3cc(NC(=O)Nc4cccc(C)c4)cn3)c2)cc(OC)c1OC`, the Potency entry is “inactive”. For the molecule `CCCOc1ccc(S(=O)(=O)N2CCN(CCO)CC2)cc1-c1nc2c(CCC)cn(CC)c2c(=O)[nH]1`, the Potency result is “inactive”. Consider `CC(=O)O[C@@H]1C[C@@]23C[C@@]24CC[C@H](O[C@@H]2OC[C@H](O)[C@H](O)[C@H]2O)C(C)(C)[C@@H]4CC[C@H]3[C@]2(C)[C@@H](O)C34O[C@H](C[C@@H](C)[C@@H]3[C@@]12C)[C@@H](C(C)(C)O)O4`, for which the Potency entry is “inactive”.

As to `CC(O)(C(=O)O)C1CCC2(C)C1CCC1(C)C2CCC2C3(C)CCC(O)C(C)(COC4OC(CO)C(O)C(O)C4O)C3CCC21C` (stereo not given), the Potency result is “inactive”. With `CCOC(=O)N1CCC(CN(Cc2ccc(Cl)cc2)Cc2ccc([N+](=O)[O-])s2)C1` (stereo not given) the entry was “inactive”; with `C=CC(=O)N1CCN(C(=O)CNc2cc(-c3ccccc3Cl)c(Cl)cc2OC)CC1`, “inactive”; with `Cc1c(NC(=O)OCC2COCCN2)cn2ncnc(Nc3ccc4c(cnn4Cc4cccc(F)c4)c3)c12` (stereo not given), “inactive”. In the case of `CO[C@H]1C[C@@H]2CC[C@@H](C)[C@@](O)(O2)C(=O)C(=O)N2CCCC[C@H]2C(=O)O[C@H]([C@@H](C)C[C@@H]2CC[C@@H](O)[C@H](OC)C2)CC(=O)[C@H](C)/C=C(\C)[C@@H](O)[C@@H](OC)C(=O)[C@H](C)C[C@H](C)/C=C/C=C/C=C/1C`, the Potency result is “inactive”.
